IDE cell activ = activators of human insulin-degrading enzyme in cells. P14735. HEK cells, FAbeta-B cleavage, fluorescence polarization; 0% vehicle, 100% cell-free pure enzyme wells. activation, % at 5.96 µM. 340,000 tested, 0.073% active;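 active = activation above the mean of all tested compounds plus 3 SD, set per screening campaign, cut at about 17% in these data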
Target sequence (P14735 whole entry, looked up): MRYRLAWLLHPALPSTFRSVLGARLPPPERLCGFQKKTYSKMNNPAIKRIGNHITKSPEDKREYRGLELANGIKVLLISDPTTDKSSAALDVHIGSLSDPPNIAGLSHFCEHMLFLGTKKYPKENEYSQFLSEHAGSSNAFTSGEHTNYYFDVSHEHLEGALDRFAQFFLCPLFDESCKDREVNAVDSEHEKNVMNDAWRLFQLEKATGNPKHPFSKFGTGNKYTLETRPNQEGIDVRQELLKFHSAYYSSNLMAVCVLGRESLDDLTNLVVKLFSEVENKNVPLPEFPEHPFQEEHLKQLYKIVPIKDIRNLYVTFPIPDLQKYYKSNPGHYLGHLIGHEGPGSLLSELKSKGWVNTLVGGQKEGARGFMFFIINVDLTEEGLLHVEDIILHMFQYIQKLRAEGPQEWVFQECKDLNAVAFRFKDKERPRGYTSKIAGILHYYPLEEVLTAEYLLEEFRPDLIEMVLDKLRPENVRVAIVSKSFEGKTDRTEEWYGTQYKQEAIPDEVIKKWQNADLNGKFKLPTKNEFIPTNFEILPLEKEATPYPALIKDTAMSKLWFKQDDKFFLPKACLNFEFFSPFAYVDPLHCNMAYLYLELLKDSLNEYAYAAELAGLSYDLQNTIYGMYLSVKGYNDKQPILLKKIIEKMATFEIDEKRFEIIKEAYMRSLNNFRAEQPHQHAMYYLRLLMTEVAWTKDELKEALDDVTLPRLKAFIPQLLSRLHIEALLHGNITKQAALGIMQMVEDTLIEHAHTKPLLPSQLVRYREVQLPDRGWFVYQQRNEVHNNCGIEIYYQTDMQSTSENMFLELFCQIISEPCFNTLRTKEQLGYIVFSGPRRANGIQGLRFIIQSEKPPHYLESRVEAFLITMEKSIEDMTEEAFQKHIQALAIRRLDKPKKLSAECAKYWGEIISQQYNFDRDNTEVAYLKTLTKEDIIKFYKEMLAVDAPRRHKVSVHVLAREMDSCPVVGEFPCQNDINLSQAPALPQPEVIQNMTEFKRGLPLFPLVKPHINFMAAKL
RTF Ca sens inh = cardiac RTF calcium desensitization; IANBD-labeled cardiac RTF, Ca2+ fluorescence; inhibition, % at 7.15 µM; 340,000 tested, 0.12% active; AID 493244;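 active = inhibition above the mean inhibition of all tested compounds plus 3 SD, cut at about 17% in these data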;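 note: assay run at fixed EC70 calcium of 1.6 mM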
RTF Ca sens act = cardiac RTF calcium sensitization | 340,000 tested, 0.24% active | IANBD-labeled TnC RTF fluorescence at EC20 calcium; 0% EC20 calcium, 100% full calcium | activation, % at 7.2 µM | P19429+P45379 | AID 493008;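 active = activation above the mean over all tested compounds plus 3 SD, cut at about 30% in these data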;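 note: rise in fluorescence read as greater calcium sensitivity of cardiac thin filaments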
IDE cell inh = inhibits human insulin-degrading enzyme in HEK cells; FAbetaB cleavage, fluorescence polarization; AID 434962; 320,000 tested, 0.41% active; inhibition, % at 5.59 µM;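 active = percent inhibition above the average of all tested compounds plus 3 SD, set per screening campaign, cut at about 16% in these data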;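 note: IDE supplied by intact live HEK cells; FP after avidin binding of uncleaved biotin substrate so inhibition keeps polarization high; 0% = DMSO wells and 100% = 60 µM reference IDE inhibitor Ii1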
CRFR2-BP ag = CRF-BP/CRF-R2 complex agonism | activation, % at 13.2 µM | HEK293 CRF-R2/CRF-BP, calcium dye fluorescence (FLIPR); percent of saturating CRF peptide response | 350,000 tested, 0.46% active;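 active = activation of at least 50%, plus an integration ratio under a set limit after plate pattern correction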;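 note: plate controls were neutral control wells without compound for no effect and CRF at EC100 for full effect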
CRFBP-R2 block = CRF-BP/CRF-R2 complex antagonism; AID 588475; inhibition, % at 11.8 µM; HEK293 CRF-R2/CRF-BP, CRF-induced calcium fluorescence; 350,000 tested, 0.59% active;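 active = inhibition of the ligand-induced calcium signal above about 50% at the single tested concentration, limit read from the data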
An asterisk follows results filed as active; i = inactive; x = not tested or not shown. An excerpt weighted towards active compounds, which were near 1.5% of everything screened.

SMILES | IDE cell activ | RTF Ca sens inh | RTF Ca sens act | IDE cell inh | CRFR2-BP ag | CRFBP-R2 block
Cc1ccc(C(=O)NNC(=O)c2ccccc2)cc1S(=O)(=O)N1CCCCC1 | -2 | -3 | -2 | 0 | -1 | 3
Cc1c(N=C2N=C(NC(=O)NC(C)(C)C)c3ccccc32)c(=O)n(-c2ccccc2)n1C | 8 | 2 | -3 | -1 | -2 | 23
COc1ccccc1NC(=S)NC(=O)c1c(-c2ccccc2Cl)noc1C | 2 | -1 | 7 | -3 | 4 | -15
COc1ccc(-c2nnc(Nc3ccc(S(=O)(=O)Nc4nccs4)cc3)c3ccccc23)cc1 | 2 | -1 | -5 | x | -4 | 61*
CCCCn1c(N)c(N(Cc2ccccc2OC)C(=O)c2c(CC)noc2C)c(=O)[nH]c1=O | 3 | -3 | -5 | 0 | 0 | 78*
COc1ccc(NS(=O)(=O)c2ccc(N)cc2)nn1 | x | x | x | -3 | x | x
CCOc1ccc(CNC2CCCc3ccccc32)cc1 (stereo unspecified) | 3 | -4 | 10 | 7 | -1 | 9
COC(=O)CC1SC(=O)NC1=Nc1ccc(O)cc1 (stereo unspecified) | 4 | 0 | -4 | 3 | -2 | -20
O=C(Cn1c2c(c(=O)n3ncnc13)CCC2)N/N=C/c1ccc(Cl)cc1 | -4 | -7 | -7 | -3 | -1 | -9
CCOC(=O)CNC(=O)CSc1nc(Cc2cccs2)nc2ccccc12 | -7 | 3 | 7 | 4 | 0 | 6
COc1ccc(S(=O)(=O)Nc2ncccc2C)c2ccccc12 | -1 | -6 | -8 | 1 | 0 | -7
CCCCCCc1cc2cc(C(=O)Nc3ccccc3OC)c(=O)oc2cc1O | 1 | 4 | -4 | 1 | 102* | -1
CC(C)[C@@H](N)C(=O)N/N=C/c1ccc2nccnc2c1 | -1 | -11 | 1 | 3 | -1 | -20
CCn1cc(C(=O)OCC(=O)c2cc(C)n(-c3ccc(OC(F)F)cc3)c2C)c(=O)c2ccc(C)nc21 | 1 | 0 | 9 | 6 | -2 | 60*
CCOC(=O)c1c(CC(C)C)csc1NC(=O)C(C)C | -6 | -2 | 5 | -4 | 1 | -12
CCOC(=O)c1sc(=NC(=O)c2ccc(Cl)s2)n(C)c1C | 0 | -3 | -1 | 3 | -1 | 114*
O=C(O)c1ccccc1-c1ccc(/C=c2\sc3nc4cc(Br)cnc4n3c2=O)o1 | -10 | 55* | -13 | 6 | 157* | -156
COc1ccc(Sc2nc(-c3ccccc3)ncc2C(=O)O)cc1 | -6 | 4 | -2 | 3 | -6 | 6
Cc1cc(N2CCN(C)CC2)nc2ccc(NC(=O)CCC(=O)NCCCOC(C)C)cc12 | 2 | -2 | 3 | -3 | -2 | 51*
CC(=O)c1ccc(NC(=O)CSc2ccc(-c3ccc4c(c3)OCO4)nn2)cc1 | -1 | -10 | 0 | 1 | 0 | 122*
O=C(N/N=C/c1ccccc1Br)c1cccc(S(=O)(=O)N2CCOCC2)c1 | -3 | 2 | 0 | -1 | -1 | 1
COc1c(/C=N/Nc2ccc([N+](=O)[O-])cc2[N+](=O)[O-])c(C)nn1-c1ccccc1 | 6 | -8 | -2 | -2 | -1 | 2
Cc1ccc(C(=O)NNC(=O)c2cccc(C)c2)cc1 | 2 | -7 | 4 | -2 | -4 | 5
Cc1ccc(CN2CCNC(=O)C2CC(=O)NCc2cc(C)n(C)n2)cc1 (stereo unspecified) | -1 | -3 | 0 | -4 | 4 | -13
CC(C)N1CCc2c(sc(NC(=O)c3ccc(S(=O)(=O)N4CCc5ccccc54)cc3)c2C(N)=O)C1 | -10 | -20 | 15 | 10 | 107* | -188
SMILES | IDE cell activ | RTF Ca sens inh | RTF Ca sens act | IDE cell inh | CRFR2-BP ag | CRFBP-R2 block
O=C(Nc1ccccn1)C(F)(F)C(F)(F)C(F)(F)C(F)(F)C(=O)Nc1ccccn1 | 1 | -8 | -10 | -3 | -2 | 14
CCCC1=C(C(=O)OCC)C(c2cccnc2)n2nc(C)nc2N1 (stereo unspecified) | 9 | -2 | -3 | -2 | 0 | 114*
Clc1ccc(-c2csc(N3CCOCC3)n2)cc1 | -4 | 0 | -2 | x | -7 | 77*
CCCCCCNC(=O)C(C#N)c1nc2ccccc2nc1N1CCCC1 (stereo unspecified) | -7 | 5 | 38* | -2 | 182* | -137
O=C(Nc1cccc2ccccc12)OCc1ccccc1 | -1 | 2 | 1 | x | -3 | 9
C=C1CCC[C@]2(C)C[C@H]3OC(=O)C(CNC(C)(CO)CO)[C@H]3CC12 (stereo partly specified) | 6 | -3 | 2 | 0 | 0 | 86*
Cc1nc2ccccc2nc(C)c1=NOCc1ccccc1Cl | 0 | 3 | -4 | 0 | -1 | 51*
CCOCCCNc1nc2c(C)cccn2c(=O)c1/C=C1\SC(=S)N(CC(C)C)C1=O | -1 | 5 | 3 | 5 | 170* | -358
CC(=O)C(C(C)=O)c1cc(NS(=O)(=O)c2ccccc2)ccc1NS(=O)(=O)c1ccccc1 | 2 | -1 | -3 | 0 | 160* | -97
CCOC(=O)c1c(CC(C)C)csc1N | -2 | -6 | -7 | -4 | -3 | 55*
O=C(O)c1cc(NN=C2c3ccccc3-c3ccccc32)ccc1Cl | 5 | 0 | -4 | -5 | 0 | 50*
CC(=O)NC(=S)NNC(=O)CCc1ccccc1 | 4 | -3 | 7 | -5 | 30 | -21
O=C1c2cccc3c([N+](=O)[O-])ccc(c23)C(=O)N1c1nccs1 | -6 | -11 | 2 | 23* | 23 | 83*
C/C(=N\Nc1cc(C)nc(-c2ccccc2)n1)c1cccc([N+](=O)[O-])c1 | 4 | 0 | -1 | 7 | 6 | 119*
Cc1ccc(C(=O)NC(=S)NNC(=O)c2ccccc2[N+](=O)[O-])cc1 | -8 | -9 | -2 | 7 | 19 | 3
CN(C)c1ccc(C=NN2C(=O)CSC2=S)c(Cl)c1 | x | x | x | x | 50* | 40
COCCN1CCN(C(=O)c2cc(COc3cc(C)ccc3C)on2)CC1 | -6 | -3 | 0 | 6 | -2 | 71*
CC(C)N1CCc2c(sc(NC(=O)c3ccc(S(=O)(=O)N4CCOCC4)cc3)c2C#N)C1 | -5 | -28 | 9 | 0 | 131* | -65
Cc1ccc(CN(C)C(=O)CCc2c[nH]c3ccccc23)o1 | -1 | 0 | -2 | -1 | -2 | 57*
NS(=O)(=O)c1cc(Cl)c(NC(=O)COC(=O)c2ccccn2)c(Cl)c1 | -1 | -5 | -3 | -5 | 0 | 0
CCOc1ccc(/C=C2\SC(=S)N(NS(=O)(=O)c3ccc(C)cc3)C2=O)cc1OC | -2 | 6 | -2 | -5 | 1 | 51*
CC(CCC(=O)NN)C1CCC2C3CCC4CC(O)CCC4(C)C3CCC12C (stereo unspecified) | 4 | -1 | -4 | x | 0 | -20
Cc1nc2c(s1)sc1ccccc12 | 1 | 0 | 2 | 4 | 1 | 51*
COc1ccccc1N/C(N)=N/c1nc(C)cc(C)n1 | 2 | 1 | -1 | -3 | 9 | 0
